# An excerpt weighted towards active compounds, which were near 7.3% of everything screened.
# SMN2 splice up: increases expression of the SMN2 splice variant | HEK293 SMN2-luciferase splicing reporter, luminescence, 30-36 h | Potency, µM (highest dose often 46.1 µM), for the others: at the top dose activity change, positive = activation, actives largely listed as activators | actives 2.8% (n = 210,000) | AID 1458; note: % of control where 0% means no effect; nearly all actives have a fitted effect of over 55% in size
#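 qHTS luciferase splicing reporter: luminescence rises when SMN2 exon 7 is included in transfected HEK293 cells. Compound exposure lasted 30-36 h at 37C, with 4.5 mM final sodium butyrate as control, followed by a ONE-Glo read.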
# FLuc counter: firefly luciferase modulation, counter-screen for miR-21 project; P08659; purified FLuc, Km substrates, luminescence inhibition; Potency, µM (series often up to 57.5 µM), inactives show at the top dose activity change, negative = inhibition, most hits filed as inhibitors; actives 6.9% (n = 360,000);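 note: plate controls were vehicle for no effect and reference inhibitor for full effect; nearly all actives have a fitted effect of over 55% in size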
# Target sequence (P08659 whole entry, looked up): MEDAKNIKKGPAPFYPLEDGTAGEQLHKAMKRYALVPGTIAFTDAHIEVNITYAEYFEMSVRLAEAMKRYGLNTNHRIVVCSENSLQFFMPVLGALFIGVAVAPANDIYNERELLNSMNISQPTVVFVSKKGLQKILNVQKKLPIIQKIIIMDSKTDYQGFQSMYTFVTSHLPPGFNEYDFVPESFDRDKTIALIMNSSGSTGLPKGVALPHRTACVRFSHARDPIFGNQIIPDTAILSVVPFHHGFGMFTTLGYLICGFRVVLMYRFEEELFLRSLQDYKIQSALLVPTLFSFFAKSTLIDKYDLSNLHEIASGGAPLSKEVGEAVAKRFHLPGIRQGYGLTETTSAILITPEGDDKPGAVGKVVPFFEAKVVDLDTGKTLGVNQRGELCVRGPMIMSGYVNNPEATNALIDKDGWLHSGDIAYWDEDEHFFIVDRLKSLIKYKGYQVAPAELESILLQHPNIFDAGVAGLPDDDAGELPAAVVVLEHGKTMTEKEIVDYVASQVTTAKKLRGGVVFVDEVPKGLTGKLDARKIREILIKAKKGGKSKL
#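 Purified P. pyralis luciferase, 10 nM final, with Km-level 10 uM D-luciferin and 10 uM ATP in 50 mM Tris acetate pH 7.5, 10 mM Mg acetate, 0.01% Tween-20, 0.05% BSA; 6-point qHTS titration about 60 µM downward; luminescence read.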
# Rab9 promoter act: Rab9 promoter activation | actives 2.8% (n = 320,000) | Huh7 Rab9 promoter-luciferase reporter, luminescence, 24 h | AID 485297 | Potency, µM (top dose mostly 9.22 µM), inactives show at the top dose activation, negative = inhibition, actives largely listed as activators; note: % of control where 0% means no effect; nearly all actives have a fitted effect of over 60% in size
#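 Huh7 cells stably carrying a Rab9 promoter-luciferase reporter, 1500 cells per well in OP-MEM I with 10% FBS, treated with compound 24 hours at 37C. Luciferase activity read by luminescence after 10 minutes with Amplite reagent.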
# NPC1 prom act: NPC1 promoter activation | Huh7 NPC1 promoter luciferase reporter, 24 h | actives 2.4% (n = 320,000) | Potency, µM (series often up to 9.22 µM), for the others: at the highest dose activation, hits mostly activators; note: % of control where 0% means no effect; nearly all actives have a fitted effect of over 60% in size
#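 In 1536-well qHTS, Huh7 cells harboring an NPC1 promoter–luciferase construct received compound for 24 h; activation was quantified by luminescence following luciferase reagent addition.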
# Luc counter: Kinase-Glo luciferase inhibition (counter-screen); Kinase-Glo luciferase, ATP luminescence, 8 min; AID 1379; Potency, µM (titrated, usually from 38.3 µM), inactives show at the highest dose activity change, negative = inhibition, actives largely listed as inhibitors; actives 0.28% (n = 200,000); note: % is set by controls: 0 for no effect and ±100 for the full control effect; nearly all actives have a fitted effect of over 60% in size
#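 Light output from Kinase-Glo luciferase with luciferin and 10 uM ATP in 50 mM imidazole pH 7.2, KCl, MgCl2, Tween 20, BSA; compound pin-delivered, 8-min ambient incubation, then luminescence read.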
# ELG1 genotox: inducers of genotoxicity in HEK293T ELG1-luciferase cells. Potency, µM (doses to about 46 µM), without a hit: at the top dose activity change, positive = activation, usual class: activators. HEK293T ELG1-luciferase reporter, luminescence, 16 h. AID 504466. actives 1.3% (n = 330,000); note: % of control where 0% means no effect; nearly all actives have a fitted effect of over 60% in size
#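 Genotoxicity was scored as increased ELG1-luciferase reporter signal, measured by ONE-Glo luminescence (30 min, room temperature). Compound or vehicle exposure of the HEK293T reporter cells lasted 16 hr at 37°C.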
# Active calls of the source: *; ? = inconclusive; · = not tested or not shown. Calls come from the whole dose curve; as a rule, active = well fitted curve in the direction sought with a large enough effect; inconclusive = small, poorly fitted or top-dose-only effect, or another doubt; inactive = no such curve, though single readings can be large; an effect the other way counts as inactive or inconclusive. Potency is the fitted concentration of half-maximal effect.
SMILES,SMN2 splice up,FLuc counter,Rab9 promoter act,NPC1 prom act,Luc counter,ELG1 genotox
CCOC(=O)c1ccc(NC(=O)N2CCCCCC2)cc1,·,8.49µM*,1.78µM*,1.12µM*,·,5.8µM*
CCCCOc1ccc(S(=O)(=O)Nc2cccc(-c3ccc(N4CCOCC4)nn3)c2)cc1,·,13.5µM*,·,·,·,·
CCOC(=O)C1=C(COC(=O)/C=C/c2ccccc2Cl)NC(=O)NC1C (stereo unspecified),·,26.9µM*,27.0%,2.6%,·,?
O=C(Nc1cccc(Cl)c1)c1ccc2c(=O)n3c(nc2c1)CCCCC3,?,3.38µM*,0.891µM*,1.58µM*,-1.0%,?
O=C(c1ccccc1-c1nc2ccccc2[nH]1)N1CCCCC1,8.2%,2.9%,0.8%,0.1%,-1.2%,-0.7%
CC(=Nc1ccc(C)c(C)c1)C1=C(O)CCC1=O,-3.9%,?,-1.8%,18.6%,2.0%,?
Cc1c(C(=O)Nc2cccc(C(F)(F)F)c2)sc2nc3n(c(=O)c12)CCC3,·,6.8%,·,·,·,·
COc1cccc(C2=CC(c3cc(OC)ccc3OC)n3nnnc3N2)c1 (stereo unspecified),7.6%,-6.0%,-6.9%,-16.2%,3.3%,12.9%
CC(=O)c1cccc(NC(=O)c2ccc(CN3CCc4ccccc4C3)cc2)c1,·,?,-17.2%,-2.3%,·,10.5%
Cn1c2ccccc2c(=O)c2cc(C#CC3(O)CCCCC3)ccc21,·,0.0757µM*,?,?,·,0.116µM*
Cc1nc(-c2cccc(NC(=O)c3ccc(-n4nccc4C)cc3)c2)cs1,·,4.78µM*,10.0%,12.2%,·,-7.6%
CCOC(=O)c1oc2cc(OCC(=O)OC)ccc2c(=O)c1-c1ccc(OC)c(OC)c1,·,-1.9%,14.6%,-5.1%,·,1.0%
Cc1ccc2c(c1)C=CC(C)N2C(=O)c1ccccc1 (stereo unspecified),-13.3%,0.6%,4.9%,-3.4%,9.8%,0.2%
O=C(Nc1ccc(F)c(Cl)c1)c1cc(-c2ccco2)on1,·,?,2.5%,-3.3%,·,4.7%
COc1ccc(-c2c(-c3ccc(OC)nc3)c3ccccc3n2C)cc1,·,·,·,·,·,-0.2%
CCOC(=O)c1cc(-c2ccc(N)cc2)sc1N,11.2µM*,15.1µM*,2.24µM*,2.82µM*,-1.9%,7.31µM*
Cc1ccc(N2C(=O)CS(=O)C(c3ccccc3)C2=O)cc1C (stereo unspecified),-2.8%,12µM*,11.5%,4.0%,0.3%,13.5%
Cc1cnc(NC(=O)Cc2ccccc2F)s1,·,0.5%,3.4%,0.8%,·,4.7%
O=C(O)c1ccc(N/N=C2/CCCc3ccccc32)cc1,·,9.53µM*,2.51µM*,3.16µM*,·,?
COc1ccc(C(=O)NCC2OCCc3ccccc32)cc1OC (stereo unspecified),3.4%,-3.4%,10.7%,-2.6%,-2.1%,-1.8%
Cc1ccc(C(=O)Nc2cc3ccccc3oc2=O)cc1,·,0.0757µM*,?,0.708µM*,8.91µM*,?
O=C(CN1C(=O)c2ccccc2S1(=O)=O)c1ccc(F)cc1,·,13.5µM*,?,?,·,-6.0%
O=C(Nc1ccc2oc(=O)ccc2c1)c1cc2ccccc2o1,3.55µM*,7.57µM*,1.58µM*,2.51µM*,-3.8%,?
Cc1ccc(-n2c(SCc3ccc([N+](=O)[O-])cc3)nc3ccccc3c2=O)cc1,-0.8%,-1.2%,-2.5%,0.7%,-0.2%,-1.2%
COCCn1c(SCc2ccc(C(=O)OC)o2)nc2cc(Cl)ccc2c1=O,-9.1%,-1.2%,3.55µM*,0.7%,-1.0%,-1.4%
SMILES,SMN2 splice up,FLuc counter,Rab9 promoter act,NPC1 prom act,Luc counter,ELG1 genotox
COc1ccc2cc(-c3ccccc3F)ncc2c1,·,0.953µM*,?,1.41µM*,·,?
CCc1ccccc1Nc1nc2ccccc2n1C,7.1%,-4.9%,-1.6%,2.0%,3.3%,-4.1%
CCOC(=O)c1cc(=O)c2ccc(OCC(=O)Nc3ccccc3)cc2o1,·,-2.2%,-2.2%,1.2%,·,0.1%
O=C(c1cnn2c1NC(c1ccc(Br)cc1)CC2C(F)(F)F)N1CCN2CCCC2C1 (stereo unspecified),0.2%,-1.4%,12.4%,-0.7%,-0.1%,2.3%
CCC(=O)NCCc1nc2ccccc2[nH]1,?,2.7%,0.6%,-3.3%,-2.5%,-4.6%
CC(C)Oc1cccc(C(=O)NC(=S)Nc2ccc3c4c(cccc24)CC3)c1,·,1.4%,4.4%,-3.5%,·,0.3%
O=C(Nc1nc2ccccc2s1)c1ccc(F)cc1,·,1.07µM*,0.316µM*,0.708µM*,-9.6%,2.59µM*
N#C/C(=N\Nc1cccc(F)c1)C(=N)N1CCCCCC1,12.6µM*,2.39µM*,0.562µM*,0.501µM*,0.4%,?
COc1ccc(Oc2ncc3ncc(=O)n(CCc4ccccc4)c3n2)cc1,-3.4%,·,·,·,1.4%,·
CC(OC(=O)CCN=C1NS(=O)(=O)c2ccccc21)C(=O)c1ccccc1 (stereo unspecified),·,-0.3%,-3.7%,-2.2%,·,1.9%
CCN(CC)S(=O)(=O)c1ccc(N2CCOCC2)c(NC(=O)COc2ccc(C#N)cc2)c1,·,15.1µM*,-3.4%,-5.3%,·,-7.0%
c1ccc2sc(SN3CCOCC3)nc2c1,-6.2%,23.9µM*,-0.1%,-0.4%,-1.6%,4.0%
CCOc1ccc(OCc2cccc(C(=O)O)c2)cc1,0.0316µM*,0.0169µM*,-25.4%,-22.2%,11.2µM*,-28.8%
Cc1ccc(C(=O)Nc2ccc(S(=O)(=O)Nc3onc(C)c3C)cc2)cc1,-2.5%,12µM*,·,·,·,·
Cc1cc(OCCCCCNCCO)ccc1Cl,-5.0%,-11.0%,15.1%,-2.4%,3.1%,3.3%
N#C/C(=C/c1ccc([N+](=O)[O-])cc1)C(=O)Nc1ccccc1O,-2.8%,?,-2.2%,-0.2%,-5.4%,16.6%
O=C(NCCCc1ccccc1)c1ccc([N+](=O)[O-])cc1Cl,·,8.49µM*,?,?,·,?
Cc1cccc(NC(=O)C2CCN(C(=O)c3ccc(F)cc3)CC2)n1,·,3.5%,-4.7%,-6.2%,·,-3.7%
COc1cc(/C=C2\CCC/C(=C\c3ccc(O)c(OC)c3)C2=O)ccc1O,·,19µM*,-12.8%,-4.3%,·,-10.8%
COC(=O)Nc1nnc(-c2ccccc2Cl)s1,?,10.7µM*,29.5%,?,0.5%,23.1µM*
CCOc1oc(-c2ccc(OC)cc2)nc1C(F)(F)F,-1.7%,-15.1%,0.4%,0.2%,3.4%,-6.8%
CN(C)CCNC(=O)c1cc2c(s1)-c1ccccc1OC2,-11.1%,19µM*,18.0%,17.0%,-0.7%,23.1µM*
